The source of these data is PubChem BioAssay (NCI).

“And” between values parts separate entries of the source, which are not always exact repeats. Identical values can stand only once. Compounds without any hit were thinned out: in the full panel of roughly 83,000, 20% have a hit.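 Plates (96-well) were seeded with cells, treated with compound at one concentration, and incubated for 48 hours before percent growth was determined.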 Values without a mark were called inactive. The source made the active and inactive calls. The calls were made as follows: active = growth percent below 10; inactive = the rest.

Common to all, as to assay: NCI-60 one-dose screen, 48 h (100 = growth as untreated, 0 = no growth, -100 = all killed)
The test system of assay [1] is SR leukemia.
The test system of assay [2] is RPMI-8226 leukemia.
Assay [3] concerns OVCAR-8 ovarian.
The test system of assay [4] is OVCAR-5 ovarian.
The subject of assay [5] is OVCAR-4 ovarian.
Assay [6] concerns SK-OV-3 ovarian.
In assay [7] the test system is IGROV1 ovarian.
Assay [8] has as its system OVCAR-3 ovarian.
Assay [9] concerns HS 578T breast.
Assay [10] concerns NCI/ADR-RES ovarian.

`CN(C)CCCn1c2nc(=O)[nH]c(=O)c-2nc2cc(Cl)c(Cl)cc21`: the growth is 83.7% in assay [1] (10 µM unless noted); 73.6% in assay [2] (10 µM unless noted); 50% in [3] (10 µM unless noted); 125% in assay [4] (10 µM unless noted); 81.8% in assay [5] (10 µM unless noted); 109% in [6] (10 µM unless noted). The growth in [7] (10 µM unless noted) was 54%; in assay [8] (10 µM unless noted), -20.9% (active); in [9] (10 µM unless noted), 106%; in assay [10] (10 µM unless noted), 85.9%.

Regarding `CC(=O)/C=C/c1ccc(N(C)Cc2ccc(C(C)(C)C)cc2)cc1`, the growth in assay [1] (10 µM) was 80.4%; in assay [1] (100 µM), -29.5% (active); in [2] (10 µM), 78.2%; in assay [2] (100 µM), -49.8% (active); in assay [3] (10 µM), 92.4%; in assay [3] (100 µM) it was -54.8% (active). Besides, the growth in assay [4] (10 µM) was 102%; in [4] (100 µM), -72% (active); in assay [6] (10 µM) it was 98.4%; in [6] (100 µM) it was -29.8% (active); in assay [7] (10 µM) it was 99%; in assay [7] (100 µM) it was 1.66% (active). The growth in [8] (10 µM) was 101%; in assay [8] (100 µM), -93.2% (active); in assay [9] (10 µM), 87.1%; in [9] (100 µM), -33.3% (active); in assay [10] (10 µM) it was 86.1%; in assay [10] (100 µM), -60.1% (active).

For `CC(=O)/C=C/c1ccc(OCc2ccc(C(C)(C)C)cc2)cc1`, the growth in assay [1] (10 µM) is 65.9%; in [1] (100 µM) it was 29.5%; in assay [2] (10 µM), 67.6%; in [2] (100 µM) it was 0.803% (active); in assay [3] (10 µM), 90.5%; in assay [3] (100 µM), 23.2%. In addition, the growth in assay [4] (10 µM) was 89%; in assay [4] (100 µM), 37.6%; in assay [5] (10 µM), 74%; in assay [5] (100 µM) it was 33.8%; in assay [7] (10 µM), 98.6%; in assay [7] (100 µM), 81.6%. The growth is 94.6% in assay [8] (10 µM); 47.1% in [8] (100 µM); 75.5% in assay [9] (10 µM); 10.3% in assay [9] (100 µM); 81.1% in assay [10] (10 µM); 7.42% (active) in assay [10] (100 µM).

Turning to `CCN(Cc1ccccc1)c1ccc(/C=C2\COc3ccccc3C2=O)cc1`, the growth in assay [1] (10 µM) was 67.5%; in [1] (100 µM), 7.93% (active); in assay [2] (10 µM), 110%; in [2] (100 µM), 20.5%; in assay [3] (10 µM), 95.3%; in [3] (100 µM), 47.6%. Moreover, the growth is 101% in assay [4] (10 µM); 98.7% in assay [4] (100 µM); 102% in [5] (10 µM); 52.1% in assay [5] (100 µM); 89.4% in assay [6] (10 µM); 65.2% in assay [6] (100 µM). In addition, the growth is 99.1% in [7] (10 µM); 40.2% in assay [7] (100 µM); 108% in assay [8] (10 µM); 19.1% in assay [8] (100 µM); 96% in assay [9] (10 µM); 59.4% in assay [9] (100 µM). Also, the growth in assay [10] (10 µM) is 101%; in assay [10] (100 µM), 23.4%.

As for `CCCCC(NC(=O)CN1C(=O)/C(=C/C(C)=C/c2ccccc2)SC1=S)C(=O)O` (centres undefined), the growth in assay [1] (10 µM unless noted) is 115%; in [2] (10 µM unless noted) it was 115%; in [3] (10 µM unless noted), 102%; in assay [4] (10 µM unless noted) it was 101%; in assay [5] (10 µM unless noted) it was 101%; in [6] (10 µM unless noted) it was 105%. Also, the growth in assay [7] (10 µM unless noted) is 102%; in assay [8] (10 µM unless noted), 112%; in assay [9] (10 µM unless noted), 102%; in [10] (10 µM unless noted), 98%.

Turning to `CC(=O)/C=C/c1ccc(OCc2ccc(Cl)cc2)cc1`, the growth in [1] (10 µM) was 98%; in assay [1] (100 µM), 30%; in [2] (10 µM), 87.9%; in assay [2] (100 µM), 24.2%; in assay [4] (10 µM) it was 109%; in assay [4] (100 µM), 75%. The growth in [5] (10 µM) was 101%; in assay [5] (100 µM), 43.4%; in assay [6] (10 µM) it was 110%; in [6] (100 µM) it was 38.8%; in assay [7] (10 µM), 106%; in assay [7] (100 µM), 61.4%. The growth in assay [8] (10 µM) is 102%; in assay [8] (100 µM) it was 50.7%; in [9] (10 µM), 97.3%; in assay [9] (100 µM), 51.9%; in assay [10] (10 µM) it was 96.5%; in assay [10] (100 µM), 18%.

`O=c1oc2c(Br)cc(Br)cc2cc1-c1cc(-c2ccc(-c3cc(-c4cc5cc(Br)cc(Br)c5oc4=O)nc(-c4cc5cc(Br)cc(Br)c5oc4=O)c3)cc2)cc(-c2cc3cc(Br)cc(Br)c3oc2=O)n1`: the growth was 92.5% in assay [1] (10 µM unless noted); 102% in assay [2] (10 µM unless noted); 108% in [3] (10 µM unless noted); 109% in assay [4] (10 µM unless noted); 113% in assay [5] (10 µM unless noted); 101% in assay [6] (10 µM unless noted). Also, the growth is 106% in assay [7] (10 µM unless noted), 104% in [8] (10 µM unless noted), 90.7% in [9] (10 µM unless noted) and 98.1% in [10] (10 µM unless noted).

For the compound `Nc1[nH]nc(Nc2ccccc2)c1-c1nc2ccccc2s1`, the growth in assay [1] (10 µM unless noted) is 13.6%; in [2] (10 µM unless noted), 24%; in [3] (10 µM unless noted), 38.4%; in assay [4] (10 µM unless noted) it was 34.5%; in [5] (10 µM unless noted), 29.5%; in assay [6] (10 µM unless noted), 48.8%. The growth in [7] (10 µM unless noted) is 28.5%; in assay [8] (10 µM unless noted), 25.3%; in [9] (10 µM unless noted), 47.2%; in assay [10] (10 µM unless noted), 30%.

As to `Nc1nc2c(s1)CCc1cn(S(=O)(=O)c3ccccc3)cc1-2`, the growth is 75.2% and 92.8% in assay [1] (10 µM unless noted); 98.9% and 91.4% in [2] (10 µM unless noted); 88.6% and 110% in assay [3] (10 µM unless noted); 102% and 104% in assay [4] (10 µM unless noted); 87.5% in [5] (10 µM unless noted); 106% and 109% in assay [6] (10 µM unless noted). For the same compound, the growth is 100% in assay [7] (10 µM unless noted); 96% and 108% in [8] (10 µM unless noted); 86.4% and 107% in assay [9] (10 µM unless noted); 91.9% and 103% in assay [10] (10 µM unless noted).

On to `Cc1ccc(-c2nc3nc(-c4ccc(F)cc4)nc(N4CCCNCC4)c3o2)cc1`, for which the growth in [1] (10 µM unless noted) was -37.3% (active); in assay [2] (10 µM unless noted) it was -62.4% (active); in assay [3] (10 µM unless noted) it was -74.8% (active); in assay [4] (10 µM unless noted) it was -97.3% (active); in [5] (10 µM unless noted), -89% (active); in [6] (10 µM unless noted), -88.8% (active). Also, the growth is -88.3% (active) in assay [7] (10 µM unless noted), -96% (active) in [8] (10 µM unless noted), -75.9% (active) in assay [9] (10 µM unless noted) and -77.7% (active) in assay [10] (10 µM unless noted).
